Data on seven molecules can be found in PubChem BioAssay (NCI).

This is part of a sample that, as a whole, favours compounds with a hit. Of some 83,000 tested, about 20% had one in any assay.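 Single-concentration screen, 48 h exposure, 96-well plates. Endpoint: percent growth. Below 10 = active.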 Values without a mark were called inactive. Calls of active or inactive are those of the source.

Holding throughout (assay): NCI-60 one-dose screen, 48 h (100 = growth as untreated, 0 = no growth, -100 = all killed)
What all share (conditions): 10 µM unless noted

For assay [1], the system named is RPMI-8226 leukemia.
The subject of assay [2] is OVCAR-8 ovarian.
Assay [3] concerns OVCAR-5 ovarian.
In assay [4] the test system is OVCAR-4 ovarian.
The subject of assay [5] is SK-OV-3 ovarian.
The subject of assay [6] is IGROV1 ovarian.
For assay [7], the system named is OVCAR-3 ovarian.
Assay [8] deals with NCI/ADR-RES ovarian.
Assay [9] concerns T-47D breast.
Assay [10] deals with MDA-MB-435 melanoma.
The subject of assay [11] is SW-620 colon.
For assay [12], the system named is MCF7 breast.
Assay [13] has as its system HCT-116 colon.
The subject of assay [14] is HCC-2998 colon.
For assay [15], the system named is KM12 colon.
Assay [16] has as its system MDA-MB-468 breast.
For assay [17], the system named is HS 578T breast.
Assay [18] relates to BT-549 breast.

`NS(=O)(=O)c1ccc(-n2cc(-c3cccc(NC(=O)c4cc(N5CCOCC5)cc(C(F)(F)F)c4)c3)nn2)cc1`: the growth was 98.8% in assay [1]; 5.31% (active) in [2]; 108% in assay [3]; 48.3% in [4]; 31.2% in assay [5]; 72.9% in assay [6]. Moreover, the growth in [7] is 69%; in assay [8], 98.5%; in assay [9], 47%; in [10], 85.9%; in assay [11], 105%; in assay [12], 72.9%. Besides, the growth in assay [13] is 87.2%; in [14], 88.1%; in [15], 79%; in assay [16], 69.4%.

`CN1CCN(c2ccc(C(=O)/C=C/c3ccc(Br)cc3)cc2)CC1`: the growth in [1] was -0.714% (active); in [2], 2.63% (active); in assay [3] it was 39.5%; in [4] it was 61%; in assay [5] it was 15.8%; in [6], 39.4%. Also, the growth was 17.7% in assay [7]; 45.1% in assay [8]; 15.2% in assay [9]; 22.5% in [10]; 19.4% in assay [11]; 6.72% (active) in assay [12]. Besides, the growth was 7.41% (active) in assay [13], 14.7% in assay [14], 10.6% in [15] and -1.53% (active) in assay [16].

In the case of `NS(=O)(=O)c1ccc(-n2cc(-c3cccc(NC(=O)c4cc(Cl)cc(Cl)c4)c3)nn2)cc1`, the growth in assay [1] was 92.6%; in [2], 26.8%; in assay [3] it was 81.2%; in [4], 73.6%; in assay [5], 90.2%; in [6] it was 101%. Moreover, the growth was 89.2% in [17]; 92.7% in [8]; 48% in assay [9]; 50.4% in [10]; 54.7% in [11]; 37.1% in [12]. The growth is 45.4% in [13], 51% in assay [14], 2.24% (active) in assay [15] and 72.8% in assay [16].

Consider `COc1ccc(C(=O)/C=C/c2cccc3ccccc23)cc1S(N)(=O)=O`, for which the growth in assay [1] is -10.6% (active); in assay [2], -13.6% (active); in assay [3] it was 1.13% (active); in [4], 43.5%; in [5], 44.7%; in [6] it was 38.7%. Besides, the growth was -50.7% (active) in assay [7]; 55.2% in assay [17]; 15.1% in [8]; -2.6% (active) in assay [9]; 5.32% (active) in [10]; -16.1% (active) in [11]. Besides, the growth in assay [12] was -60.3% (active); in [13], -91.9% (active); in assay [14] it was -70.2% (active); in [15], -61.2% (active); in assay [16], -55.7% (active).

Turning to `COCOc1cc2oc(C(=O)N[C@@H](Cc3ccccc3)C(O)C(=O)NCc3ccccc3)c(C)c(=O)c2cc1OCOC` (some centres undefined), the growth in assay [1] is 99.3%; in [2], 22.2%; in [3], 91.8%; in assay [4] it was 43.9%; in assay [5], 33.4%; in assay [6] it was 101%. In addition, the growth was 71.4% in assay [17]; 98.5% in [8]; 98% in assay [9]; 95.9% in assay [18]; 38.9% in [10]; 103% in assay [11]. The growth in assay [12] is 67.5%; in [13], -15.3% (active); in assay [14], 114%; in assay [15], 64.8%; in assay [16], 79.9%.

Regarding `COc1ccc(C(=O)/C=C/c2c(F)cccc2Cl)cc1S(N)(=O)=O`, the growth in assay [1] was -10.1% (active); in [3], 25%; in [4], 42.9%; in assay [5], 27%; in assay [6] it was 21.6%; in [7], -63.4% (active). Further, the growth is 27% in [17]; 12.2% in [8]; -5.64% (active) in assay [9]; 6.73% (active) in assay [10]; 4.6% (active) in [11]; -4.58% (active) in [12]. Moreover, the growth was -89.6% (active) in assay [13], -46.2% (active) in assay [14], -41.1% (active) in [15] and -3.57% (active) in assay [16].

As to `O=C1Nc2ccc([N+](=O)[O-])cc2C1=Nc1ccccc1`, the growth in assay [1] was 121%; in assay [2], 106%; in assay [3] it was 103%; in [4], 113%; in assay [5], 113%; in assay [6], 98.6%. The growth was 95.3% in [7]; 97.9% in [17]; 103% in [8]; 84.1% in assay [9]; 102% in [11]; 85.4% in assay [12]. The growth in assay [13] is 106%; in assay [14] it was 112%; in assay [15], 105%; in [16], 109%.
